# Reference: PubChem BioAssay (NCI)
# This is part of a sample that, as a whole, favours compounds with a hit. Of some 79,000 tested, about 15% had one in any assay. Values without a mark were called inactive. Active and inactive are the calls of the source. Rule as the data show it: active = growth inhibition above about 70%; inactive = the rest.
# How the values were obtained:
# [1] = NCI Yeast Anticancer Drug Screen. Data for the rad50 strain (AID 155);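 also: 0% = growth of vehicle-only cultures of the same strain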; settings: S. cerevisiae rad50 strain growth inhibition; at 50.0 µM; hits give high values
# Procedure, shortened: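 A DNA repair-deficient yeast mutant serves as the test organism; compound-induced growth inhibition is calculated against vehicle-treated cells.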
# [2] = NCI Yeast Anticancer Drug Screen. Data for the mec2-1 strain (AID 157); settings: S. cerevisiae mec2-1 strain, at 50.0 µM, hits give high values
# Procedure, shortened: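 Cells of the genetically defined mec2-1 yeast strain are incubated with test compound. Inhibition of growth is calculated against vehicle-treated controls.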
# [3] = NCI Yeast Anticancer Drug Screen. Data for the sgs1 mgt1 strain (AID 161);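 also: 0% = growth of cultures given vehicle only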; settings: S. cerevisiae sgs1 mgt1 strain, at 50.0 µM, hits give high values
# Procedure, shortened: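 Read-out: growth inhibition vs vehicle controls. Cells: mutant yeast strain deficient in DNA damage repair.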
# [4] = NCI Yeast Anticancer Drug Screen. Data for the cln2 rad14 strain (AID 165);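 also: 0% = growth equal to vehicle treated cultures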; settings: S. cerevisiae cln2 rad14 strain, at 50.0 µM, hits give high values
# Procedure, shortened: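 The screen exposed genetically defined yeast (cln2 rad14) to test compounds and scored growth inhibition relative to vehicle-treated controls.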
# [5] = NCI Yeast Anticancer Drug Screen. Data for the bub3 strain (AID 167); settings: S. cerevisiae bub3 mutant strain, at 50.0 µM, hits give high values
# Procedure, shortened: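 Inhibition values come from growth of compound-treated mutant yeast normalised to vehicle-treated controls.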
# [6] = NCI Yeast Anticancer Drug Screen. Data for the mlh1 rad18 strain (AID 175); settings: S. cerevisiae mlh1 rad18 strain growth inhibition; at 50.0 µM; hits give high values
# Procedure, shortened: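 Compound-treated yeast growth, normalised to vehicle controls. Strain bears defined DNA repair mutations.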
Compound,growth inhibition [1],growth inhibition [2],growth inhibition [3],growth inhibition [4],growth inhibition [5],growth inhibition [6]
COc1ccc([B-]23OCC[N+]2(CNC(=O)c2ccccc2O)CCO3)cc1 (stereo unspecified),27.4%,2.7%,13.9%,14.9%,7.3%,17.6%
Cn1c(=O)c2c(nc3sc4ccccc4c(=O)n32)n(C)c1=O,19.2%,-9.05%,-7.4%,16.6%,-30.9%,13.8%
C[N+](C)(C)CCCCCC[N+](C)(C)C,-31.8%,-15.6%,-22.9%,-14.2%,-31.7%,-30.2%
Oc1ccc2c(c1)-c1ccccc1C2,38.8%,2.9%,-4.5%,17.2%,37.3%,29.9%
CC(=O)O[C@H]1CC[C@@]2(C)[C@@H](CC[C@@H]3[C@@H]2CC[C@]2(C)[C@@H](C(=O)CCC(F)(F)F)CC[C@@H]32)C1,16.9%,20.9%,33.6%,23.3%,0.15%,18.9%
CCCCCCCCCCCC(=O)C1=C(O)C(O)CCC1=O (stereo unspecified),-1.35%,-4.7%,-6.55%,-50%,-7.4%,-16.9%
Nc1nc2nc(Br)[nH]c2c(=O)[nH]1,-5.5%,-7.9%,-29.3%,-17.2%,-14.2%,-33.9%
CCC[N+](CCC)=c1ccc2nc3c(C)cc(N(CC)CC)cc3sc-2c1,-60.6%,-6.45%,-20.6%,-126%,-130%,-39.2%
COC(=O)C(C)CN1CCCCC1 (stereo unspecified),20.1%,6.2%,22.1%,-6.45%,31.9%,19.9%
CCOC(=O)c1ccc(N(N=O)C(C)C)cc1,5.3%,5.15%,9.6%,-16%,1.25%,5.15%
CCOC(=O)NCC(=O)NCC(=O)NCC(N)=O,-14.2%,-19.2%,-12.9%,-9.65%,-25.1%,7.95%
COc1cc(-c2nnc3n2NC=C(C(=O)O)S3)cc(OC)c1OC,6.75%,2.45%,-10.9%,5.45%,28.2%,21.8%
N#C/C(=C/C=C/c1ccccc1)c1ccc([N+](=O)[O-])cc1,22%,23.4%,24.8%,-8.2%,36.5%,18.9%
ClC1=C(Cl)C2(Cl)C3C(c4ccc(I)cc4C4C3C3(Cl)C(Cl)=C(Cl)C4(Cl)C3(Cl)Cl)C1(Cl)C2(Cl)Cl (stereo unspecified),14.6%,15.4%,8.8%,14.1%,20.6%,16.9%
C=C[C@@H]1C(CO)=CCC2[C@H]1CCC1C(C)(C)C(=O)CC[C@]21C (stereo partly specified),-7.95%,-13.4%,-5.7%,2.7%,0.05%,-47.1%
CC(O)(c1ccco1)c1nc2ccccc2s1 (stereo unspecified),-10.4%,15.6%,0.55%,-6.2%,-1.25%,-11.8%
C=CC(=O)OCC(C)(C)COC(=O)C=C,3.3%,-34.5%,-16.7%,16.1%,19.8%,-12.6%
COC(=O)C1(O)CCC(C)CC1 (stereo unspecified),14.4%,-9.25%,-8.65%,-26.3%,2.1%,14.8%
COCCCNC(=O)C1=C(C)NC(C)=C(C(=O)NCCCOC)C1,-49%,-64.2%,-10.7%,3.6%,-11.2%,-50.6%
Cc1[nH]c(=O)[nH]c(=O)c1NC=O,-3.6%,-28.3%,-8.85%,14.6%,-11.8%,-27.1%
O=C(Nc1ccc(F)c([N+](=O)[O-])c1)N(Cc1ccccc1)c1ccccc1,8.05%,1.05%,1.55%,5.95%,26.9%,16.9%

Compound,growth inhibition [1],growth inhibition [2],growth inhibition [3],growth inhibition [4],growth inhibition [5],growth inhibition [6]
O=c1c(-c2ccccc2)coc2ccccc12,-9%,1.45%,8.15%,-52%,-14.3%,0.15%
N#Cc1ccccc1C#N,-0.8%,-5%,-7.7%,-13.9%,-4.7%,-0.4%
COc1c(NC(=O)C(Br)C(Br)C(=O)O)cccc1[N+](=O)[O-] (stereo unspecified),-20.9%,19.5%,-7.65%,85% (active),-2.85%,-2.25%
C[N+]([O-])=C(c1ccccc1)c1ccccc1,-15.7%,5.55%,-9.4%,4.5%,-30.8%,-4.9%
COc1ccc(NC2C(=O)C3(C)CCC2C3(C)C)cc1 (stereo unspecified),-17.2%,-10.9%,-8.25%,-49.3%,12.2%,-41.1%
Cc1[nH]ccc2c3ccc(=O)cc3n(S(=O)(=O)O)c12,10.7%,-8.3%,-1.45%,18.4%,16.8%,-7.25%
CC1(C)OC(COCCOCCCCCO)C(COCCOCCCCCO)O1 (stereo unspecified),7.1%,3.75%,6.2%,17.9%,-3.05%,6.7%
CC(=O)c1ccc2ccccc2c1,24.4%,7.8%,4.3%,2.75%,-0.1%,16.2%
Clc1ccc(Nc2ncco2)cc1Cl,16.7%,-15.2%,30.6%,-0.8%,1.1%,16.8%
Cc1ccc2ccccc2c1C(=O)c1ccccc1Cc1cccc2ccccc12,17.6%,2.65%,10.6%,2.2%,4.55%,-1.05%
CCOC(=O)COc1ccc(Cc2ccc3c(c2)OCO3)cc1C,-0.7%,3.1%,-2.45%,-6.05%,16.2%,0.9%
COc1cc(C(=O)n2c(=O)oc(=O)c3cc([N+](=O)[O-])ccc32)cc(OC)c1OC,-15.4%,-6.15%,-16.4%,-6.65%,1.6%,2.2%
O=C(O)CCc1cccc2c(=O)cc(-c3ccccc3)oc12,-10.3%,-1.7%,0.8%,30.9%,8.35%,3.35%
O=C(O)c1ccnc(-c2ccc(Cl)cc2)c1,5.5%,5.75%,-1.65%,-17.2%,-16.8%,9.05%
CC1NCCC(CC(=O)O)C1CC(=O)O (stereo unspecified),-7.55%,-26%,1.75%,-41.1%,-26.8%,-10.3%
O=C(NNc1ccccc1)c1ccc(Cl)cc1Cl,3.5%,-9.4%,50%,-0.05%,50.4%,34.9%
Cc1ccc(S(=O)(=O)/C(C#N)=C/NC(=S)Nc2ccc(C)cc2C)cc1,-53.7%,-26.9%,-30.8%,-41.4%,-40.5%,-41.4%
COc1ccc(CCCC2C(=O)CC(C)OC2=O)cc1OC (stereo unspecified),-26.9%,3.25%,2.1%,-25.8%,3.05%,-0.4%
CN(C)NC(=O)/C=C\C(=O)O,-12.6%,-17.4%,-9.8%,-6.9%,-7.45%,-3.2%
O=C(CCCCCCCCC(=O)OCCCn1cc(C(=O)NC(=O)OCc2ccccc2)c(=O)[nH]c1=O)OCCCn1cc(C(=O)NC(=O)OCc2ccccc2)c(=O)[nH]c1=O,-28.6%,-41.7%,-25.6%,1.7%,-24.2%,-36.8%
